Screens from PubChem BioAssay.
In the library only some 2.1% were active in any assay of this set; here they are far more common.
FUS suppressor – qHTS for Suppressors of FUS Proteinopathy: Primary screen using FUS-linked yeast assay; S. cerevisiae FUS-expressing, growth rescue, OD600, 24 h; Potency, µM (doses to about 76.6 µM), most hits filed as activators; hit rate 0.24% among 390,000; note: nearly all actives have a fitted effect of over 55% in size
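Compound concentration series was pinned onto galactose-induced FUS-expressing yeast seeded at OD 0.005. Plates sat 24hr at 30C; absorbance at 600 nm gave growth. DMSO served as background control.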
TSG101-PTAP inh – qHTS Assay for Iinhibitors of HIV-1 Budding by Blocking the Interaction of PTAP/TSG101 | Tumor susceptibility gene 101 protein (Homo sapiens), Q99816 | Fluorescence polarization, FITC-PTAP peptide / Tsg101 binding | Potency, µM (top dose mostly 115 µM), hits mostly inhibitors | 340,000 tested, under 10 active | AID 493005, 2010; active = well fitted inhibition curve with a large enough effect in the main read-out, with a control signal flat, not every such curve was filed as active; inconclusive = small, poorly fitted or top-dose-only effect, or effect the other way, or a change in a side signal; inactive = no such curve, though single readings can be large or run the other way
Target sequence (Q99816 whole entry, looked up): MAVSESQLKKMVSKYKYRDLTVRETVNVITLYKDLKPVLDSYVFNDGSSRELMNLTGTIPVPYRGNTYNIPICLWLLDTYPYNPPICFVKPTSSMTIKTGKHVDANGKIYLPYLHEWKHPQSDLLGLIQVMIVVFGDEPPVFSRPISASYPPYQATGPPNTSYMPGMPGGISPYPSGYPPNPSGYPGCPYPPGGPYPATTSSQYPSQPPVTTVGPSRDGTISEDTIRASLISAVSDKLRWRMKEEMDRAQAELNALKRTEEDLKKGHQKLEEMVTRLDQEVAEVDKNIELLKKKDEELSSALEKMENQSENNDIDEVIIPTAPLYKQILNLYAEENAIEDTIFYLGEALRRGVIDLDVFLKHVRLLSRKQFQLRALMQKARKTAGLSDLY
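Steps: Tsg101 binding domain dispensed (10 uM final), compounds pinned in DMSO, FITC-labeled PTAP-motif peptide added (50 nM final); after 20 min binding at room temperature, polarization measured.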
TDP43 rescue – qHTS of TDP-43 Inhibitors | TDP-43 expressing yeast growth rescue, BacTiter-Glo, 24 h | AID 652104, 2013 | hit rate 1.8% among 410,000 | Potency, µM (titrated, usually from 46.1 µM), usual class: activators; note: nearly all actives have a fitted effect of over 50% in size
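Yeast expressing TDP-43 (pregrown in raffinose, seeded at OD600=0.02 in galactose medium) exposed to compounds 24 hr at 30 deg C. Growth read by BacTiter-Glo luminescence; rescue of toxicity appears as increased signal.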
aSyn rescue – qHTS of alpha-syn Inhibitors. Yeast expressing alpha-synuclein, growth rescue, BacTiter-Glo, 24 h. hit rate 0.14% among 370,000. AID 652106, 2013. Potency, µM (doses to about 46.1 µM), usual class: activators; note: nearly all actives have a fitted effect of over 65% in size
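Readout is rescue of growth in alpha-synuclein-expressing yeast, so inhibitors of toxicity appear as activators. Growth after 24 hr at 30 deg C in galactose medium is quantified by luminescence.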
Abeta rescue – qHTS for compounds that reverse cellular toxicity of Amyloid beta (A-beta) peptide in yeast: Primary Screen; hit rate 0.063% among 410,000; Potency, µM (highest dose often 46.1 µM), usual class: activators; yeast expressing A-beta42, growth rescue, OD600, 48 h; response scale: 0% DMSO, 100% iron-clioquinol control; AID 1347071, 2019; note: nearly all actives have a fitted effect of over 55% in size
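Growth rescue measured by 600 nm absorbance after 48 h yeast culture at 30 C with compound. Values normalized between DMSO and an equimolar ferric chloride plus clioquinol control.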
A number is an active result; i = inactive; ? = inconclusive; nt = no result given; [ ] = another dose, or the depositor's remark. Unless noted, calls come from the whole dose curve; as a rule, active = well fitted curve in the direction sought with a large enough effect; inconclusive = small, poorly fitted or top-dose-only effect, or another doubt; inactive = no such curve, though single readings can be large; an effect the other way counts as inactive or inconclusive.

SMILES	FUS suppressor	TSG101-PTAP inh	TDP43 rescue	aSyn rescue	Abeta rescue
O=C(Nc1cccc(NC(=O)c2c(F)cccc2F)n1)c1c(F)cccc1F	i	i	i	i	i
CC(C)CC(=O)Nc1ccc(N2CCN(C(=O)c3cccs3)CC2)cc1	i	i	i	i	i
CC1CC(C)CN(S(=O)(=O)c2ccc3oc(=O)ccc3c2)C1 (configuration not stated)	i	i	i	i	i
CN(Cc1ccc(Cl)cc1)C(=O)CCl	i	i	16µM	i	i
Cc1nc(C/C(=N\Nc2ccccc2)c2ccc(O)cc2O)cs1	i	i	20µM	i	i
COc1cccc(CC(=O)NCc2ccc3c(c2)CCN3C(C)=O)c1	i	nt	i	nt	i
O=C1NC(c2cccc(OCc3ccccc3)c2)Nc2ccccc21 (configuration not stated)	nt	i	i	i	i
O=C(Nc1cccc(C(F)(F)F)c1)c1cccc(C(=O)Nc2cccc(C(F)(F)F)c2)c1	i	nt	i	nt	i
CCC(CO)Nc1ccn2nc(-c3cccs3)cc2n1 (configuration not stated)	i	nt	i	i	i
Cc1csc(NC(=O)c2cccn2C)n1	i	i	i	i	i
Cc1ccc(C(=O)CCS(=O)(=O)c2ccc(Br)cc2)cc1	i	i	i	i	i
O=C(Nc1ccccc1)c1cccc2c(-c3cccnc3)coc12	i	nt	14µM	i	i
COc1ccc(Cl)cc1NC(=O)N1CCN(Cc2cc(=O)n3nc(-c4ccccc4)sc3n2)CC1	i	nt	i	nt	i
N#Cc1ncc(C(F)(F)F)cc1Sc1ccc(N)cc1	i	i	14µM	i	?
Cc1cc(Nc2cccc(Cl)c2)nc2ccc(NC(=O)c3ccc(F)cc3Cl)cc12	?	nt	20µM	nt	i
COc1ccc(S[C@]2(C(=O)N3CCOCC3)CC(=O)N(C(=O)/C=C/c3ccccc3)[C@@H]2c2ccc(OC)cc2)cc1	i	nt	nt	nt	nt
COc1cccc(-c2nn3c(-c4ccco4)nnc3s2)c1	i	i	7.1µM	nt	i
O=C(NC(=S)Nc1ccccc1N1CCCC1)c1ccc(F)cc1	nt	i	25µM	i	i
Cc1ccc(-c2cc(C(=O)Nc3cc([N+](=O)[O-])ccc3C)no2)cc1F	i	nt	i	nt	i
CNc1ncnc(Sc2ccc(Cl)cc2)c1[N+](=O)[O-]	i	i	i	i	i
CCOC(=O)c1ccc(CNc2ncnc3nc[nH]c23)cc1	nt	nt	nt	25µM	nt
O=C(Nc1ccc(Cl)cc1)c1cc2c(-c3ccccc3)nn(-c3ccccc3)c2s1	i	nt	i	i	i
CCOc1ccc(NS(=O)(=O)c2ccc3[nH]c4c(c3c2)CCCC4)cc1	i	nt	i	nt	i
O=[N+]([O-])c1ccc(O)c(/C=N/Nc2ncnc3c2cnn3-c2ccccc2)c1	i	i	7.9µM	i	i
Fc1ccccc1-c1nc(NCC2CC2)nc2ccsc12	i	nt	22.4µM	i	i
SMILES	FUS suppressor	TSG101-PTAP inh	TDP43 rescue	aSyn rescue	Abeta rescue
Cc1onc(-c2ccccc2Cl)c1C(=O)Nc1ccccc1	i	i	?	i	i
COc1ccc(S(=O)(=O)NC(=O)C2(C)CCN2C(=O)C(C)(C)c2ccccc2)cc1 (configuration not stated)	i	nt	14µM	i	i
CCCNC(=O)C1(C)CCN(C(=O)c2c(Cl)cccc2Cl)C1 (configuration not stated)	i	nt	i	i	i
COc1cc2c(NC3CCN(C)CC3)nc(N3CCCN(C)CC3)nc2cc1OCCCC(C)C	nt	nt	nt	i	nt
CCC(C)NC(=O)c1c(N)n(/N=C/c2ccccn2)c2nc3ccccc3nc12 (configuration not stated)	i	i	i	i	i
CCc1nc2ccc(C(=O)NCCOc3ccc(OC)cc3)cn2c1N(CCC(C)C)CCN(C)C	i	nt	i	i	i
CCOc1ccc(C(=O)OC(C)C(=O)N2CCN(Cc3ccccc3)CC2)cc1 (configuration not stated)	i	i	3.2µM	i	i
O=C1NN=C(c2ccc(Cl)cc2)CC1c1c[nH]c2ccccc12 (configuration not stated)	i	i	i	i	i
CC(=O)c1cccc(NC(=O)c2cnn(-c3ccccc3)c2C)c1	i	i	14µM	i	?
CCOC(=O)c1[nH]c2c(c1Cc1ccccc1C)C(=O)CC(c1ccccc1)C2 (configuration not stated)	i	nt	i	nt	i
O=C(CNc1cccc([N+](=O)[O-])c1)N/N=C/c1ccc([N+](=O)[O-])o1	i	i	i	i	i
CC(=O)c1ccc(Oc2ccc(C(C)=O)cc2)cc1	i	i	22µM	i	i
CCOc1cccc2sc(N3CCN(C(=O)c4ccco4)CC3)nc12	i	nt	?	nt	i
O=[N+]([O-])c1nn(-c2ccc3c(c2)OCCO3)n(O)c1=Nc1ccccc1	i	i	11µM	i	i
N#Cc1cnn2c(-c3ccccc3)ccnc12	i	i	i	i	i
Cc1cccc(NC(=O)c2cc(S(=O)(=O)N(C)c3ccc(F)cc3)ccc2Cl)n1	i	i	11.2µM	i	i
Cc1ccc(C)c2nc3sc(C(=O)O)cc3cc12	i	i	14.1µM	i	i
CCOC(=O)c1c(-c2ccc(-c3ccccc3)cc2)csc1NC(=O)CCN1CCOCC1	?	i	14µM	i	i
CCCc1nn2c(=O)cc(COC(=O)c3ccccc3NC(=O)c3ccc(Cl)cc3)nc2s1	i	nt	i	nt	i
CCNc1nc(-c2sc(NC(=O)C(C)(C)C)nc2C)c(-n2cc(-c3ccccc3)nn2)s1	i	nt	28µM	i	i
O=C(NC1CCSc2ccccc21)c1cccc([N+](=O)[O-])c1 (configuration not stated)	i	i	13µM	i	i
N#Cc1ccccc1OCC(=O)Nc1nc(-c2ccccn2)cs1	i	nt	25µM	?	?
Cc1ccc(S(=O)(=O)N2CCC(N3CCN(Cc4ccccc4)C(=O)C3=O)CC2)cc1C	i	nt	i	nt	i
Cc1ccc(NC(=O)COc2cccc3c2OC(C)(C)C3)c(O)c1	nt	i	11µM	i	i
Cc1nc2scc(C)n2c(=O)c1S(=O)(=O)Nc1ccc(N2CCN(S(C)(=O)=O)CC2)cc1	i	i	16µM	?	?
SMILES	FUS suppressor	TSG101-PTAP inh	TDP43 rescue	aSyn rescue	Abeta rescue
Cc1ccccc1Sc1ncccc1[N+](=O)[O-]	i	i	13µM	i	i
O=c1cc2c(nn1Cc1cccc([N+](=O)[O-])c1)-c1ccccc1CC2	i	i	28µM	i	i
CC#CCCCC(=O)Nc1cc(OC)nc(OC)n1	i	i	14.1µM	i	i
O=C(OCn1ncc(Cl)c(Cl)c1=O)c1ccc(C(F)(F)F)cc1	i	i	3.98µM	i	i
CN(c1ncnc(N)c1[N+](=O)[O-])C1CCS(=O)(=O)C1 (configuration not stated)	i	i	i	i	i
CC1CCN(c2c3c(nc4ncnn24)CCCC3)CC1	i	nt	nt	nt	nt
O=[N+]([O-])c1ccc(/C=N/Nc2nc(N3CCCCC3)nc(N3CCCCC3)n2)cc1	i	i	i	i	i
CC1CCCN(CCOCCOc2ccc(Cl)cc2Br)C1 (configuration not stated)	7.1µM	i	i	i	i
COc1ccc(C2=NS(=O)(=O)N(C)C(C(=O)N3CCC(C)CC3)=C2)cc1	i	i	i	i	i
